Abeta yeast res – compounds reversing amyloid beta toxicity in yeast; Potency, µM (titrated, usually from 46.1 µM), most hits filed as activators; yeast expressing A-beta42, growth rescue, OD600, 48 h; response scale: 0% DMSO, 100% iron-clioquinol control; 410,000 compounds, 0.063% hits; AID 1347071; note: nearly all actives have a fitted effect of over 55% in size
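Yeast growth medium received pinned compounds, then yeast cells expressing toxic A-beta were added; plates incubated at 30 C for 48 hr. Growth read as absorbance at 600 nm, normalized to DMSO and equimolar FeCl3 plus clioquinol controls.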
aSyn yeast inh – alpha-synuclein toxicity inhibition in yeast. Yeast expressing alpha-synuclein, growth rescue, BacTiter-Glo, 24 h. Potency, µM (highest dose often 46.1 µM), without a hit: at the highest dose growth rescue (activation), most hits filed as activators. 370,000 compounds, 0.14% hits; note: % of control where 0% means no effect; nearly all actives have a fitted effect of over 65% in size
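Readout is rescue of growth in alpha-synuclein-expressing yeast, so inhibitors of toxicity appear as activators. Growth after 24 hr at 30 deg C in galactose medium is quantified by luminescence.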
FUS suppressor – suppressors of FUS proteinopathy in yeast. S. cerevisiae FUS-expressing, growth rescue, OD600, 24 h. Potency, µM (series often up to 76.6 µM), usual class: activators. 390,000 compounds, 0.24% hits. AID 1347120;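 note: plate controls were DMSO vehicle for no effect and reference control for full effect; nearly all actives have a fitted effect of over 55% in size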
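Read-out: OD at 600 nm after 24hr at 30C, reporting rescue of FUS-induced yeast toxicity. Cells at OD 0.005 in galactose (2%) minimal medium; compounds tested in a dilution series; CP55940 titration from 92uM final as control.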
TDP43 rescue – inhibitors of TDP-43 toxicity in yeast. TDP-43 expressing yeast growth rescue, BacTiter-Glo, 24 h. Potency, µM (highest dose often 46.1 µM), inactives show at the top dose growth rescue (activation), most hits filed as activators. AID 652104. 410,000 compounds, 1.8% hits; note: % of control where 0% means no effect; nearly all actives have a fitted effect of over 50% in size
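Readout is BacTiter-Glo luminescence of cell growth, so inhibitors register as activators. TDP-43-expressing yeast at OD600=0.02 in galactose medium, after raffinose pregrowth to mid-log, were incubated with compound for 24 hr at 30 deg C.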
An asterisk follows results filed as active; i = inactive; ? = inconclusive; / = not tested or not shown. In the library only some 2.1% were active in any assay of this set; here they are far more common. Calls come from the whole dose curve; as a rule, active = well fitted curve in the direction sought with a large enough effect; inconclusive = small, poorly fitted or top-dose-only effect, or another doubt; inactive = no such curve, though single readings can be large; an effect the other way counts as inactive or inconclusive. Potency is the fitted concentration of half-maximal effect.

SMILES | Abeta yeast res | aSyn yeast inh | FUS suppressor | TDP43 rescue
CC(C)NC(=S)N/N=C/c1cc(Br)ccc1O | ? | 18µM* | i | ?
Cc1nn2c(NC(C)C)c3c(nc2c1-c1ccccc1)CCC3 | i | 0% | i | 5%
Cn1c(=O)c2c(SCC(=O)Nc3ccc(F)cc3F)nc(C3CCCC3)nc2n(C)c1=O | i | / | i | 2%
CCN1CCN(C(=S)NC(=O)c2cccs2)CC1 | i | -2% | i | -11%
COc1cc(NC(=O)c2csc(N)n2)cc(C(=O)Nc2cccc(C(F)(F)F)c2)c1 | i | 0% | ? | 32µM*
Cc1c(Cl)cccc1NC(=O)CCC(=O)c1cccs1 | i | -4% | i | 18%
Nc1cc(C(=O)O)c(N)c2c1C(=O)c1ccccc1C2=O | i | -29% | i | -34%
CCc1nnc(NC(=O)C2Cc3ccccc3CN2S(=O)(=O)c2ccc(C)cc2)s1 (stereo unspecified) | i | 1% | 14µM* | 17%
COc1ccc(Cn2nc3n(c2=O)-c2ccccc2OC3)cc1 | i | / | i | 14µM*
O=C(c1ccco1)N(Cc1ccc([N+](=O)[O-])cc1)c1ccc(Br)cc1 | i | 1% | i | 32µM*
CCNC1=C(Cl)C(=O)c2ccccc2C1=O | i | 3% | i | 13µM*
O=C(/C(=N/O)c1ccccc1)c1ccccc1 | i | 5% | i | 22µM*
O=c1cc(COc2ccc(Cl)c(Cl)c2)nc2sccn12 | i | -2% | i | 8%
CN(C(=O)Cc1c(C(=O)O)n(C)c2ccccc12)c1ccc(Cl)cc1 | i | 3% | i | -23%
O=C(NC(=S)N1CCN(c2ccc(C(F)(F)F)cc2[N+](=O)[O-])CC1)c1cccs1 | i | -3% | / | 20µM*
N=C1c2ccccc2CN1NC(=O)c1cccc(S(=O)(=O)N2CCOCC2)c1 | i | 9% | i | 14%
C/C(=N\NC(=O)COc1ccccc1-c1ccccc1)c1ccccn1 | i | 18µM* | i | ?
COc1cc(/C=N/NC(=S)NC2CC3C=CC2C3)cc(OC)c1OC (stereo unspecified) | ? | -6% | i | 22%
O=c1ccc(-c2ccccc2)nn1Cc1ccccc1 | i | -1% | i | 22µM*
COCCCN1C(=O)c2[nH]nc(-c3cc(C)cc(C)c3O)c2C1c1ccc(O)c(OC)c1 (stereo unspecified) | i | 1% | 40µM* | 8%
Cc1ccccc1S(=O)(=O)Nc1nc2ccccc2nc1Cl | i | -10% | i | 10µM*
N#Cc1ccc(-c2nc3ccc(Br)cn3c2Cc2cccc(Cl)c2)cc1 | i | -15% | i | ?
CCOC(=O)/C(C#N)=C1/SC(C)C(=O)N1c1ccc(Br)cc1 (stereo unspecified) | i | 0% | 22µM* | 0%
CC(=O)Nc1ccc(C(=O)Nc2nc(-c3ccccn3)cs2)cc1 | i | -12% | ? | 10%
CC(C)n1c(SCC(=O)N2c3ccccc3Sc3ccccc32)nc2c1c(=O)n(C)c(=O)n2C | i | 6% | i | -17%
SMILES | Abeta yeast res | aSyn yeast inh | FUS suppressor | TDP43 rescue
CCOC(=O)c1ccc(NC(=O)CSc2c3c(nc4cc(Cl)ccc24)CCCC3)cc1 | i | / | i | 16µM*
O=C(NCCc1ccc(Cl)cc1)c1nnc(Cc2ccc(Cl)cc2)o1 | i | -6% | i | 11%
CC(=O)CSc1nc(-c2ccccc2)c(-c2ccccc2)o1 | i | 8% | i | 16µM*
O=C1CC(=O)OC(c2ccc([N+](=O)[O-])cc2)O1 | i | ? | i | 3.2µM*
CC#CCCCC(=O)Nc1cc(OC)nc(OC)n1 | i | 4% | i | 14µM*
Cn1c(NC(=O)c2ccc(F)cc2)nc2ccccc21 | i | -6% | i | 28µM*
CC(=O)c1ccc(OCc2cc(C(=O)N(C)Cc3ccon3)no2)cc1 | i | -7% | / | 9%
COCCCN=C(c1ccco1)n1c(=S)nc(-c2ccco2)n(CCCOC)c1=S | i | -27% | 28µM* | -16%
C[C@@H](c1ccccc1)N1C[C@@H](COCc2ccccc2)Oc2cc(N3CCC[C@H]3C(N)=O)ccc2S1(=O)=O | i | -3% | 22µM* | 14%
CN(C)CCNC(=O)c1cccc2c(-c3ccc(F)c(F)c3)coc12 | i | 0% | i | -10%
CCCCN(C)C(=O)c1sc(=O)n(Cc2ccc(Cl)c(Cl)c2)c1C | i | ? | i | 25µM*
Cc1ccc2sc(NNC(=O)C3COc4ccccc4O3)nc2c1C (stereo unspecified) | i | -4% | i | 7.1µM*
CCOc1ccc(Nc2nc(N)nc(CSC(=S)N3CCN(c4ccccc4)CC3)n2)cc1 | i | 13% | i | 0%
O=C(OC1CCOC1=O)c1cc(-c2cccs2)nc2ccccc12 (stereo unspecified) | i | 0% | i | 25µM*
COCCN(CC(=O)NC1CCCCC1)C(=O)/C=C/C(=O)c1ccc(OC)cc1O | i | 11% | i | 14µM*
CN1CCN(c2nc(-c3cccnc3)nc3ccccc23)CC1 | i | 2% | i | -7%
COc1ccc2[nH]c3c(Cl)ncnc3c2c1 | i | 27% | / | 13µM*
O=[N+]([O-])c1ccc(O)c(NC(=S)Nc2ccccc2)c1 | i | -10% | i | 13µM*
CN1CCc2nc3sc(C(=O)Nc4cccc(C#N)c4)c(N)c3cc2C1 | i | / | ? | 18µM*
O=c1c(C=NCc2ccccc2)c(NCc2ccccc2)nc2ccccn12 | i | -7% | i | ?
COc1ccc(Cl)cc1NC(=O)CN(C)C(=O)/C=C/c1ccco1 | i | 5% | i | 28µM*
COc1cc2[nH]c(C(=O)N3CCc4ccccc4C3)cc2c(OC)c1OC | i | -16% | i | 22µM*
CCn1cc(CNC(=O)/C=C/c2ccc([N+](=O)[O-])cc2)c(C)n1 | i | 2% | i | -13%
O=C1c2ccccc2C(=O)N1C1C=CC=CC=C1 | i | ? | i | 25µM*
CCN(CC)C(=O)C1CCN(S(=O)(=O)c2c(C)noc2/C=C/c2cccc(C)c2)CC1 | i | 1% | 20µM* | 0%
SMILES | Abeta yeast res | aSyn yeast inh | FUS suppressor | TDP43 rescue
Clc1ccc(-c2n[nH]c3c2CCC3)cc1Cl | i | -8% | i | 20µM*
CN(C)c1ccc(/C=C/c2ccnc3ccccc23)c(N)c1 | / | -5% | / | /
CCc1ccc(NC(=O)c2noc3c2CCC3)cc1 | i | -8% | i | 11µM*
CCCC(=O)NC1=C(Cl)C(=O)c2ccccc2C1=O | i | -83% | / | -91%
FC(F)(F)c1cccc(NC(=S)NCC(c2cccnc2)N2CCOCC2)c1 (stereo unspecified) | i | 0% | i | 15%
CCCCN(C)C(=O)c1oc(=O)c2ccccc2c1-c1ccc(C)cc1 | / | / | i | /

Assay outcomes deposited in PubChem by National Center for Advancing Translational Sciences (NCATS).
